# In PubChem BioAssay (NCATS):
# Inconclusive results are not listed. Entries that show only a call come without a potency. Values without a mark were called inactive. Calls of active or inactive are those of the source. The call rests on the fitted dose curve; in most records, active means well fitted inhibition curve with a large enough effect; inconclusive means small, poorly fitted or top-dose-only effect; inactive means no such curve, though single readings can be large or run the other way.
# Experiments:
# [1] = system: Zika virus NS2B-NS3 protease (unlinked complex); test: Primary screen GU Rhodamine qHTS for Zika virus inhibitors: Unlinked NS2B-NS3 protease assay (AID 1347159); further: nearly all actives have a fitted effect of over 60% in size; further: potency means the concentration at half of the fitted maximal effect
# How it was run: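 In dose–response format, inhibition of unlinked protease (25 nM) was measured with 1.5 microM bis-peptide Rhodamine110 substrate. Aprotinin served as the intraplate control.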
# [2] = system: Zika virus NS2B-NS3 protease (linked construct); test: Primary screen NINDS Rhodamine qHTS for Zika virus inhibitors (AID 1347160); further: nearly all actives have a fitted effect of over 55% in size
# How it was run: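 Each compound, titrated, sat 15 min with 25 nM linked protease before 1.5 microM Rhodamine110 substrate went in. Fluorescence gain over the next 15 min, in pH 8.0 Tris with Tween 20, gave Hill-fitted curves.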
SMILES,Potency [1],Potency [2],"activity change, negative = inhibition [1]"
CC(C)=CCC/C(C)=C/CO[C@@H]1O[C@H](CO[C@@H]2OC[C@](O)(CO)[C@H]2O)[C@@H](O)[C@H](O)[C@H]1O,inactive,inactive,
CC1(C)CCC[C@@]2(C)[C@H]1[C@H](O)C=C(CO)[C@]2(O)CO,inactive,inactive,
COc1cc(C[C@@]2(O)CO[C@@H](c3ccc(O[C@@H]4O[C@H](CO)[C@@H](O)[C@H](O)[C@H]4O)c(OC)c3)[C@H]2CO)ccc1O,inactive,inactive,
COC(=O)C(CC1(O)c2ccccc2N2C(=O)C(C)(C)N(O)C21)n1cnc2ccccc2c1=O (centres undefined),inactive,inactive,
CC1(O)CCC2C(C3C1CCC3(C)O)C2(C)C (centres undefined),inactive,inactive,
COc1cccc(OC)c1-c1ccc(C[C@H](NC(=O)c2c(Cl)cccc2Cl)C(=O)O)cc1,inactive,inactive,
Cc1ccc(Nc2nnc(-c3ccc([N+](=O)[O-])cc3)o2)cc1Cl,inactive,inactive,
Cc1nnc(-c2ccc3occ(-c4ccc(S(C)=O)cc4)c3c2)o1 (centres undefined),inactive,inactive,
C=C1CCC2[C@](C)(CCC[C@]2(C)C(=O)O)[C@H]1CC/C(C)=C/C(=O)OC (some centres undefined),12.6 µM (active),inactive,
CCCC1=CC2=C(CO1)C(=O)C(C)(O)C(OC(=O)c1c(C)cc(OC)cc1O)C2 (centres undefined),inactive,inactive,
COc1c(O)cc2c(c1O)C(=O)O[C@H](C)[C@H]2O,inactive,inactive,
COC(=O)[C@@H](NC(=O)[C@H](CC(C)C)NC(=O)N(Cc1ccccc1)C[C@@H](O)[C@H](Cc1ccccc1)NC(=O)OC(C)(C)C)C(C)C,,inactive,14.8% [at 19.1 µM]
